The supplement of paper PMC8253809

Legend:
Assay in all cases: growth inhibition (% activity, log2 RLU normalised to DMSO / staurosporine); higher = more growth inhibition
Conditions in all cases: 33 µM
DIPGX29 = tested on: DIPGX29 (H3.3 K27M diffuse intrinsic pontine glioma line)
Procedure, shortened: (§1)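 For each approved drug, the growth-inhibition value is the replicate median of per-plate normalised CellTiter-Glo data. Luminescence was log2-transformed and expressed as % activity between solvent and positive control wells. Drugs were applied in triplicate at a single final concentration of about 33 μM for 7 days at 37 °C, 5% CO2 to pHGG cell lines and H9-derived neural stem cells.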

DIPGX37 = tested on: DIPGX37 (H3.3 K27M diffuse intrinsic pontine glioma line)
Procedure, shortened: as §1

DIPGX7 = tested on: DIPGX7 (H3.3 K27M diffuse intrinsic pontine glioma line)
Procedure, shortened: as §1

DIPGX9 = tested on: DIPGX9 (diffuse intrinsic pontine glioma line)
Procedure, shortened: as §1

HGGX39 = tested on: HGGX39 (paediatric high-grade glioma line)
Procedure, shortened: as §1

HGGX6 = tested on: HGGX6 (H3.3 G34R paediatric high-grade glioma line)
Procedure, shortened: as §1

HNSC = tested on: HNSC
Procedure, shortened: as §1

SUDIPGIV = tested on: SUDIPGIV (diffuse intrinsic pontine glioma line)
Procedure, shortened: as §1

SUDIPGVI = tested on: SUDIPGVI (diffuse intrinsic pontine glioma line)
Procedure, shortened: as §1

SUDIPGXIII = tested on: SUDIPGXIII (diffuse intrinsic pontine glioma line)
Procedure, shortened: as §1

Structure (SMILES)	growth inhibition (DIPGX29)	growth inhibition (DIPGX37)	growth inhibition (DIPGX7)	growth inhibition (DIPGX9)	growth inhibition (HGGX39)	growth inhibition (HGGX6)	growth inhibition (HNSC)	growth inhibition (SUDIPGIV)	growth inhibition (SUDIPGVI)	growth inhibition (SUDIPGXIII)
CCN(CC)CCOC(=O)C1(C2CCCCC2)CCCCC1	-1.15%	-1.5%	-1.55%	-2.17%	-2.47%	-0.591%	-1.91%	-0.751%	-0.615%	0.956%
Cc1ccc(C(=O)Nc2ccc(CN3CCN(C)CC3)c(C(F)(F)F)c2)cc1C#Cc1cnc2cccnn12	60.2%	59.1%	51.4%	56.7%	56.8%	50%	62.7%	18.6%	6.05%	22.9%
CC(C)[N+]1(C)[C@@H]2CC[C@H]1C[C@@H](OC(=O)C(CO)c1ccccc1)C2 (stereo not given in full)	-0.758%	3.5%	0.48%	0.945%	1.73%	2.16%	-1.56%	-0.725%	2.4%	0.743%
O=C[C@H](O)[C@@H](O)[C@H](O)CO	1.32%	0.386%	0.91%	1.55%	1.07%	1.49%	0.405%	-0.641%	-1.35%	-0.863%
CNC(=C[N+](=O)[O-])NCCSCc1csc(CN(C)C)n1	-0.765%	-2.32%	-0.581%	0.0593%	0.382%	0.506%	-0.992%	-0.124%	0.207%	0.421%
CC1(C)S[C@@H]2[C@H](NC(=O)C(C(=O)O)c3ccccc3)C(=O)N2[C@H]1C(=O)O (stereo not given in full)	0.227%	2.06%	0.432%	0.809%	2.53%	1.87%	0.956%	-0.316%	3.27%	0.516%
Nc1ncn(C2OC(CO)C(O)C2O)c(=O)n1 (stereo not given)	3.4%	-0.711%	5.91%	7.54%	4.31%	1.61%	55.5%	16.7%	0.0997%	-1.9%
CCCCCCCCCCCCCCCC[N+](C)(C)CCN(Cc1ccc(OC)cc1)c1ncccn1	59.2%	55.6%	57.6%	55.3%	59.2%	62%	57.8%	57.6%	56.7%	42.9%
CN1CCN(CCCN2c3ccccc3Sc3ccc(Cl)cc32)CC1	4.66%	1.44%	9.7%	-0.83%	3.02%	1.39%	13.3%	-0.567%	-3.14%	-0.277%
CN(C)CCCC1(c2ccc(F)cc2)OCc2cc(C#N)ccc21 (stereo not given)	1.68%	3.31%	3.03%	1.7%	2.63%	3.21%	-0.115%	1.18%	1.71%	0.506%
CO[C@H]1/C=C/O[C@@]2(C)Oc3c(C)c(O)c4c(O)c(c(/C=N/N5CCN(C)CC5)c(O)c4c3C2=O)NC(=O)/C(C)=C\C=C\[C@H](C)[C@H](O)[C@@H](C)[C@@H](O)[C@@H](C)[C@H](OC(C)=O)[C@@H]1C	-0.241%	-0.311%	-0.321%	-1.43%	0.825%	3.31%	-3.9%	-0.0069%	-1.69%	1.7%
CC[C@H](C)C(=O)O[C@H]1C[C@@H](C)C=C2C=C[C@H](C)[C@H](CC[C@@H]3C[C@@H](O)CC(=O)O3)[C@H]21	6.68%	-1.93%	8.58%	5.72%	16.2%	10.8%	51.5%	18.1%	-6.1%	-0.657%
CCOc1nc2cccc(C(=O)OC(C)OC(=O)OC3CCCCC3)c2n1Cc1ccc(-c2ccccc2-c2nn[nH]n2)cc1 (stereo not given)	-1.79%	-1.28%	-1.84%	-0.119%	-0.661%	0.0529%	-2.55%	-3.13%	-3.95%	-0.781%
CCCCN1CCCCC1C(=O)Nc1c(C)cccc1C (stereo not given)	-1.45%	-1.09%	-1.58%	0.909%	1.03%	0.943%	-1.77%	-2.22%	-1.08%	7.3%
C[C@]12C=CC(=O)C=C1CC[C@@H]1[C@@H]2C(=O)C[C@@]2(C)[C@H]1CC[C@]2(O)C(=O)CO	-2.83%	-1.18%	-0.368%	-2.35%	-1.89%	-3.12%	-4.28%	-3.78%	-6.66%	1.72%
Clc1ccc(C(Cn2ccnc2)OCc2ccsc2Cl)c(Cl)c1 (stereo not given)	4.62%	-2.6%	2.82%	4.52%	8.15%	7.53%	4.99%	13.7%	2.98%	5.65%
OC[C@H]1O[C@H](O[C@]2(CCl)O[C@H](CCl)[C@@H](O)[C@@H]2O)[C@H](O)[C@@H](O)[C@H]1Cl	-2.41%	-0.64%	-2.77%	-3.01%	-2.1%	-2.77%	-5.57%	-0.426%	-3.09%	0.882%
CCCc1nc(C(C)(C)O)c(C(=O)OCc2oc(=O)oc2C)n1Cc1ccc(-c2ccccc2-c2nnn[nH]2)cc1	-1%	0.0168%	-0.622%	0.493%	-1.5%	-3.62%	12.4%	-1.28%	-2.12%	-2.02%
CCc1nc(N)nc(N)c1-c1ccc(Cl)cc1	16.1%	2.67%	1.94%	4.42%	7.42%	2.78%	6.9%	12.6%	7.22%	4.01%
Cc1ccnc(NS(=O)(=O)c2ccc(N)cc2)n1	0.307%	1.2%	-0.936%	0.0876%	1.13%	-0.277%	-0.552%	0.606%	0.117%	1.12%
